USP28 block: blocks human USP28 ubiquitin-rhodamine cleavage; purified USP28, Ub-rhodamine cleavage fluorescence, 30 min; AID 1645857; inhibition, % at 25 µM; 3% of 47,000 active
USP8 inh: blocks human USP8 ubiquitin-rhodamine cleavage. P40818. purified USP8, Ub-rhodamine cleavage fluorescence, 30 min. inhibition, % at 20 µM. 4.2% of 47,000 active. AID 1645853
OTUD3 block: blocks human OTUD3 ubiquitin-rhodamine cleavage. Q5T2D3. purified OTUD3, Ub-rhodamine fluorescence, 2 h. 0.7% of 47,000 active. AID 1645858. inhibition, % at 25 µM
USP10 block: inhibitors of human USP10 deubiquitinase; Q14694; purified USP10, Ub-rhodamine fluorescence, 60 min; inhibition, % at 20 µM; 1.1% of 47,000 active
USP7 inh: human USP7 deubiquitinase inhibition | Q93009 | purified USP7, Ub-rhodamine cleavage fluorescence | inhibition, % at 20 µM | 0.3% of 47,000 active | AID 1645854
UCHL1 block: human UCHL1 deubiquitinase inhibition; purified UCHL1, Ub-rhodamine cleavage fluorescence; inhibition, % at 20 µM; 0.2% of 47,000 active; AID 1645859
Target sequence (P09936 whole entry, looked up): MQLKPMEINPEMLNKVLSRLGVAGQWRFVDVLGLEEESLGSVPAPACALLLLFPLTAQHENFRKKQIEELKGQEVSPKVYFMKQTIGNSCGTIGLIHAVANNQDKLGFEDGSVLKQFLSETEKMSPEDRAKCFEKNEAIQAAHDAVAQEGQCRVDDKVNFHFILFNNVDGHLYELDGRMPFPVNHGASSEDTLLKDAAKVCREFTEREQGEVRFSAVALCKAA
Active calls of the source: *; / = no result given. Rows were chosen to be rich in hits. Some 6.8% of all compounds tested hit in one or more screens of this group. Rule as the data show it: active = inhibition above about 30%; inactive = the rest.

SMILES	USP28 block	USP8 inh	OTUD3 block	USP10 block	USP7 inh	UCHL1 block
COc1ccc(NC(=O)c2cc(-c3cccnc3)n[nH]2)cc1Cl	91*	65*	9	9	2	2
O=[N+]([O-])c1ccc2nc(/C=C/c3cc4ccccc4nc3N3CCOCC3)sc2c1	-30	-34	-25	-7	-5	-11
O=C(Cn1cnc(-c2noc(-c3cccc(F)c3)n2)c1)Nc1ccccc1	-5	65*	-3	27	5	6
CCNC(=O)c1ccc(N2CCNCC2)c(NS(=O)(=O)c2cc(C)ccc2C)c1	4	36*	3	-3	-2	-2
O=C(Nc1nccs1)C1c2ccccc2C(=O)N(Cc2ccccc2)C12CCCC2 (centres undefined)	1	69*	10	26	23	69*
CC(=O)c1cccc(NC(=O)c2sc3nc(-c4cccc([N+](=O)[O-])c4)cn3c2C)c1	14	58*	18	14	1	7
CC(=O)N1CCc2cc(CNC(=O)NC34CC5CC(CC(C5)C3)C4)ccc21	-15	-26	-14	-2	3	-1
Cc1ccc(NC(=O)c2ccccc2NC(=O)COc2cc(C)cc(C)c2)cc1	-2	7	-3	6	10	0
Cc1ccc(NC(=O)Cn2cc(C(=O)c3ccccc3)c(=O)c3cc(C)ccc32)cc1	7	83*	-1	44*	32*	0
COc1ccc(-c2nnc(SCC(=O)Nc3ccc4[nH]c(=O)[nH]c4c3)n2C)cc1	1	38*	10	-2	7	1
NS(=O)(=O)c1ccc(Cl)c(C(=O)OCc2csc(Nc3ccccc3)n2)c1	71*	16	10	-2	-9	3
O=C(NCc1cccc(C(F)(F)F)c1)C1Cc2c(ccc3ccccc23)O1 (centres undefined)	8	-60	8	3	-2	-1
CCc1nn2c(S(=O)(=O)N3CCN(c4ccccc4)CC3)c(C)nc2s1	8	-46	6	1	1	0
CC/C=C\C/C=C\C/C=C\CCCCCCCC(=O)O	74*	39*	73*	54*	41*	35*
CC(=O)c1ccc(N2CCN(S(=O)(=O)c3cccc(-c4noc(C)n4)c3)CC2)cc1	-16	11	-2	3	7	1
CCS(=O)(=O)N1Cc2ccccc2CC1C(=O)NCc1ccc2c(c1)OCO2 (centres undefined)	7	39*	8	8	8	5
Cc1ccc(C)c(NC(=O)CCC(=O)OCC(=O)c2ccc(Cl)cc2)c1	3	14	5	4	4	1
Cc1cc(N2C(=O)c3oc4ccc(F)cc4c(=O)c3C2c2cccc(OCc3ccccc3Cl)c2)no1 (centres undefined)	-2	31*	0	5	5	2
CC(=O)c1cccc(NC(=O)COc2ncnc3sccc23)c1	-32	39*	-36	-4	3	2
O=S(=O)(Nc1ccc(Oc2ccccc2)cc1)c1ccccc1F	32*	4	0	22	-5	4
CN(C(=O)C1(c2ccccc2)CC1)c1nc2c(s1)CCc1occc1-2	-4	-151	3	4	-5	-2
CCCCC/C=C/c1c(O)cc(CC=C(C)C)c(O)c1C=O	23	-97	3	-12	-13	-15
CN1CCN(c2ccc3nnc(CCC(=O)NC4CCCCC4)n3n2)CC1	16	18	8	-1	2	-2
O=C(Cc1noc(-c2ccccc2)n1)Nc1ccccc1	-24	13	-13	-8	-8	-7
COc1ccccc1CN1CCC(c2nn(C)c3nccnc23)CC1	-5	1	-1	0	2	2
SMILES	USP28 block	USP8 inh	OTUD3 block	USP10 block	USP7 inh	UCHL1 block
Cc1ccc(-c2[nH]c3ccccc3c2C2c3ccccc3C(=O)N2CC(=O)O)cc1 (centres undefined)	-16	61*	-8	12	-1	-2
COCCNC(=O)c1cc(-c2ccn(CC3CC3)n2)n2ccccc12	-59	-19	-68	-7	-57	-10
O=[N+]([O-])c1ccc(C(O)CN2CCN(Cc3ccccc3)CC2)cc1 (centres undefined)	0	-97	8	1	0	79*
O=C(NC1CCCC1)C(c1ccncc1)N(C(=O)c1ccco1)c1ccc2c(c1)OCCO2 (centres undefined)	6	48*	4	-6	-3	3
Cc1cccnc1NC(=O)c1noc2c1CCc1sccc1-2	8	4	4	2	4	-1
CCCCOc1ccccc1C(=O)Nc1ccc(OCC)c2ncccc12	-2	44*	-4	-4	-4	0
O=C(COC(=O)c1ccc(Cl)s1)c1ccc2[nH]c(=O)[nH]c2c1	6	32*	-10	11	8	4
Cc1ccc(S(=O)(=O)N2CCN=C2N2CCCCC2)cc1C	13	8	9	2	-22	1
Cc1cnc(NC(=O)C2CC(=O)N(c3ccc4c(c3)OCCO4)C2)s1 (centres undefined)	0	-3	-8	-3	6	-1
Cn1c(=O)c2c(nc(CN3CCOCC3)n2CC(N)=O)n(C)c1=O	-3	0	1	3	-8	-3
O=C(CN1C(=O)CC(c2ccc(F)cc2)=Nc2ccccc21)Nc1ccccc1	27	6	10	15	4	9
CCOC(=O)c1cc2c(ccn2C)n1Cc1ccccc1C#N	-63	26	-92	-7	-17	-8
O=S1(=O)CCN(Cc2ccccc2)c2c(F)nc(N3CCCCC3)c(F)c21	-9	87*	-4	-1	-7	6
Cc1ccc(NC(=O)c2noc3c2CCc2sccc2-3)nc1	-5	47*	-11	4	1	-6
CCOc1ccc(NC(=O)Cn2cnc(S(=O)(=O)N3CCc4ccccc43)c2)cc1	48*	1	12	6	12	2
CC1CS(=O)(=O)N(c2ccc(C(=O)N3CCCc4ccccc43)cc2)C1=O (centres undefined)	12	-2	17	-3	0	0
O=C(NCc1ccc(Cl)cc1)Nc1cccc2ccccc12	8	95*	7	4	5	4
COc1ccc(NS(=O)(=O)c2cc(NC(=O)C3CC3)ccc2N2CCCCC2)cc1	2	-5	-3	11	13	11
CCc1nc(SCc2nc(N)nc(Nc3ccccc3)n2)n[nH]1	8	76*	0	2	-2	2
COc1ccc(C(=O)Nc2cnc(N3CCCCC3)nc2)cc1	38*	-12	-14	-6	-15	-3
O=C(NCCC1=CCCCC1)c1cn(Cc2ccccc2)nc1-c1cccnc1	-6	-18	-10	-4	-21	-1
CC(=O)Nc1cccc(-c2ccc(N3CCOCC3)nc2)c1	/	-1	5	-3	-4	0
Cc1cc(NC(=O)C2(c3ccc(F)cc3)CCCC2)n(-c2nc3ccccc3[nH]2)n1	0	70*	-4	11	10	6

Bioassay records as filed in PubChem.
